# Assay outcomes as filed in PubChem BioAssay.
# LmPK inhibitor = qHTS Assay for Inhibitors of Leishmania Mexicana Pyruvate Kinase (LmPK); purified LmPK, Kinase-Glo ATP luminescence, 1 h; Potency, µM (highest dose often 57.5 µM), for inactives: at the top dose activity change, negative = inhibition, actives largely listed as inhibitors; 290,000 tested, 0.37% active; AID 1721, 2009; note: potency is the fitted concentration of half-maximal effect; % is set by controls: 0 for no effect and ±100 for the full control effect
# Target sequence (Q27686 whole entry, looked up): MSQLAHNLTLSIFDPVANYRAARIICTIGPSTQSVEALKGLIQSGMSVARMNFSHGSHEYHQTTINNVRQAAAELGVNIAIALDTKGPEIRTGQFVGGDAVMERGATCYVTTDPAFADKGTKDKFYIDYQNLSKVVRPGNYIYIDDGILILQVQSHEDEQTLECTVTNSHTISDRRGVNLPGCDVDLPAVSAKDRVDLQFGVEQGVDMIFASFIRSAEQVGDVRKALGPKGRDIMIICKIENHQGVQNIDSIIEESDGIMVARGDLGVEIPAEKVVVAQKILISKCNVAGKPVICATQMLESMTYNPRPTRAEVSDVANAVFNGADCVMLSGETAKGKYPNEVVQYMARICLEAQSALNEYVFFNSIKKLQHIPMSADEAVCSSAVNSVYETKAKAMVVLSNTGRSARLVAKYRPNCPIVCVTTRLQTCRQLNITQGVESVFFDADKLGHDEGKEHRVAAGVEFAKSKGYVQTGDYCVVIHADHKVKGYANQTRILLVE
#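 0.1 nM LmPK, 0.5 mM PEP, 0.1 mM ADP; 50 mM imidazole pH 7.2, 7 mM MgCl2, 50 mM KCl; 1 h RT. Kinase-Glo luminescence readout, normalized to no-enzyme (full inhibition) and uninhibited wells.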
# CHX counter = Cycloheximide Counterscreen for Small Molecule Inhibitors of Shiga Toxin | cell reporter, cycloheximide protein synthesis inhibition counterscreen | max response, % | 300,000 tested, 12% active | AID 2314, 2010; in the data active = max response mostly above about 13%, no sharp cut-off; inactive = mostly below about 14%; note: read at 38.3 µM for the half of the compounds with a filed dose; 0% is about no effect
# Shiga toxin inh = A qHTS for Small Molecule Inhibitors of Shiga Toxin | Vero cells, Shiga toxin protein synthesis inhibition reporter | 290,000 tested, 9.2% active | AID 2315, 2010 | inhibition, % at 38.7 µM; in the data active = inhibition mostly above about 28%, no sharp cut-off; inactive = mostly below about 43%; note: 0% is about no effect
# Pf growth 96h = Primary qHTS for delayed death inhibitors of the malarial parasite plastid, 96 hour incubation | P. falciparum luciferase reporter growth, 96 h | Potency, µM (top dose mostly 28.7 µM), for the others: at the top dose activity change, negative = inhibition, actives largely listed as inhibitors | 320,000 tested, 6.9% active; note: potency is the fitted concentration of half-maximal effect; % is set by controls: 0 for no effect and ±100 for the full control effect
#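 Parasite growth measured via integrated firefly luciferase reporter in P. falciparum. Infected erythrocytes at 2% hematocrit, 0.05% parasitemia final were treated 96 hours at 37 C under 5% CO2, and luminescence was read.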
# Pf growth 48h = Primary qHTS for delayed death inhibitors of the malarial parasite plastid, 48 hour incubation; Potency, µM (titrated, usually from 28.7 µM), for the others: at the top dose activity change, negative = inhibition, actives largely listed as inhibitors; 310,000 tested, 5.9% active; P. falciparum luciferase growth in erythrocytes, 48 h; note: potency is the fitted concentration of half-maximal effect; % is set by controls: 0 for no effect and ±100 for the full control effect
#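 Firefly luciferase activity from engineered P. falciparum reports growth; inhibitors lower the luminescent signal. Cultures contained 2% hematocrit erythrocytes at 0.1% final parasitemia.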
# An asterisk follows results filed as active; i = inactive; ? = inconclusive; . = no result given; [ ] = another dose, or the depositor's remark. The list is not random: actives were taken first. Their share in the collection is about 22%. Unless noted, calls come from the whole dose curve; as a rule, active = well fitted inhibition curve with a large enough effect; inconclusive = small, poorly fitted or top-dose-only effect, or another doubt; inactive = no such curve, though single readings can be large or run the other way.
SMILES,LmPK inhibitor,CHX counter,Shiga toxin inh,Pf growth 96h,Pf growth 48h
O=C(Nc1ccc(C(=O)N2CCCC2)cc1)c1ccc2c(c1)OCO2,16µM*,27*,36,?,.
CN(Cc1c(F)cccc1Cl)C(=O)c1cnc2ccccc2n1,3%,12*,43,8%,?
CSc1ccccc1NC(=S)NC1CCCC1,5%,0,-11,?,?
O=C(NCc1ccc2c(c1)OCO2)c1ccc(CSCc2ccc(Cl)cc2)o1,0%,-4,11,-57%,4%
O=C(O)CCCC(=O)N1N=C(c2ccccc2)CC1c1ccc2c(c1)OCO2 (centres undefined),-1%,2,-5,?,?
O=C(N/N=C1\CCCc2ccccc21)c1ccccc1[N+](=O)[O-],3%,4,10,?,?
CCN(CC)CCN1C(=O)C(=O)/C(=C(/O)c2c(C)[nH]c(C(=O)OC)c2C)C1c1cccs1 (centres undefined),2%,23*,24,44%,.
O=Cc1ccc(-c2nc3ccccc3s2)o1,16µM*,29*,61*,41%,101%
Cc1cccc(N2CCN(C(=O)c3ccc4ncsc4c3)CC2)c1C,9%,30*,72*,.,26%
O=C(c1cccs1)N1CCc2c([nH]c3ccccc23)C1c1ccccn1 (centres undefined),6%,-4,-3,33%,?
Cc1ccc2oc3c(c(=O)c2c1)C(c1cccc(Br)c1)N(Cc1ccco1)C3=O (centres undefined),8%,-4,-11,13µM*,-25%
Cc1nn2c(NCc3ccccn3)c3c(nc2c1-c1ccccc1)CCC3,0%,-5,-13,4.7µM*,?
COc1ccc(S(=O)(=O)N2CCOC2CNC(=O)C(=O)NCCc2c[nH]c3ccccc23)cc1C (centres undefined),-2%,-3,-18,9.3µM*,?
CC(=O)c1ccc(-c2ccc([C@H]3[C@@H]4C=CCC[C@@]4(C)C(=O)N3Cc3ccccc3)c(F)c2)cc1,3%,-3,-2,?,12µM*
O=C(COC(=O)Cc1ccsc1)Nc1cccc(F)c1,.,.,.,7%,28%
Nc1cc(=O)[nH]c(SCC(=O)N2N=C(c3ccc(Cl)cc3)CC2c2ccco2)n1 (centres undefined),1%,11,23,-15%,-26%
CC(C)[C@H](NC(=O)[C@@H]1Cc2c([nH]c3ccccc23)C2c3ccccc3C(=O)N21)C(=O)N1CCC[C@@H]1C(=O)O (some centres undefined),-1%,-3,-7,15µM*,-11%
COC(=O)CCC(=O)c1oc2ccccc2c1NC(=O)CCCN1C(=O)c2ccccc2C1=O,1%,12,22,9.3µM*,30%
COc1ccc([N+](=O)[O-])cc1NC(=O)CSCc1ccccc1,-3%,-5,5,?,4%
O=C(NCc1ccon1)C1CCC(=O)N(CCc2ccc(Cl)cc2)C1 (centres undefined),-2%,2,-8,?,-8%
Cc1ccc(N/N=C(\Cc2nc3ccccc3[nH]2)c2ccccc2)cc1,3%,35*,48*,?,9.3µM*
COc1ccc(NC(=O)/C=C/c2cc(OC)c(OC)c(OC)c2)cn1,0%,8,14,18%,3%
O=C(Nc1ccccc1)c1cc([N+](=O)[O-])ccc1Cl,1%,-3,-4,42%,44%
COc1ccc(Cl)cc1NC(=O)CSc1nc2ccsc2c(=O)n1CC1CCC(C(=O)O)CC1 (centres undefined),3%,1,43,-1%,?
CCC(C(=O)NCCc1ccc(OC)cc1OC)n1nc(C)n2c(cc3occc32)c1=O (centres undefined),0%,1,-4,3%,-27%
SMILES,LmPK inhibitor,CHX counter,Shiga toxin inh,Pf growth 96h,Pf growth 48h
O=C(CSc1ccc2nnc(-c3ccccn3)n2n1)Nc1ccc2c(c1)OCO2,7%,-1,-16,1.9µM*,3.7µM*
CC(Cc1cnccn1)NC(=O)c1cc(COc2ccc(F)cc2F)on1 (centres undefined),0%,9,-15,58%,23%
COc1cccc2c1cc1c(=O)n(CC(=O)NCCCN3CCCCC3)nc(C)n12,1%,1,8,?,13%
Cc1ccc2oc(=O)c3cnn(CC(=O)N4CCc5ccccc5C4)c3c2c1,10%,-8,-16,2.6µM*,.
CCn1c(=O)c(C(=O)NCCN2CCCCC2)c(O)c2ccccc21,1%,-2,1,0%,8.3µM*
O=C(COC(=O)c1ccc(Br)cc1)Nc1ccccc1Br,-2%,9,15,-2%,-4%
O=C(NCC1CCCO1)c1ccc(N2CCCCC2)c([N+](=O)[O-])c1 (centres undefined),1%,43*,45*,?,6%
CC(C)CC(=O)Nc1ccc(N2CCOCC2)cc1,-1%,16,89*,.,36%
Cc1nn(C(C)C(=O)NC2CCCCCC2)c(=O)c2nn(-c3ccccc3)c(C)c12 (centres undefined),-9%,20,38,12µM*,-11%
CC(=O)Nc1ccc(NC(=O)[C@H](C)NC(=O)c2ccco2)cc1,-2%,3,-3,1%,11%
Cc1ccc(C2=NN(C(=O)CSc3nc4ncc(Cl)cc4[nH]3)C(c3ccco3)C2)cc1 (centres undefined),1%,14*,27,12µM*,-13%
CC(=O)c1oc2ccccc2c1NC(=O)CCCN1C(=O)c2ccccc2C1=O,11%,-4,-12,-5%,.
Cc1ccc(CN(C)C(=O)c2cc(COc3cccc(C(F)(F)F)c3)on2)o1,3%,7,8,28%,12%
CCCNC(=O)c1ccccc1NC(=O)Cc1ccc(OC)c(S(=O)(=O)N2CCOCC2)c1,.,.,.,-2%,-2%
C/C(=N\NC(=O)c1ccc2nc[nH]c2c1)c1ccc([N+](=O)[O-])cc1,4%,6,-5,-18%,16%
O=C(Nc1cccc(Cl)c1)Nc1cc(S(=O)(=O)N2CCCCC2)ccc1Cl,1%,7,-12,2.9µM*,?
Cc1ccccc1Cn1ccc(NC(=O)CCSc2nc(-c3ccco3)cc(C(F)(F)F)n2)n1,3%,-1,1,.,-24%
Cc1nnc(SCC(=O)NC(C)(C)C)n1CCc1ccccc1,-1%,11*,8,?,11%
O=C(CSc1nc(-c2ccccc2)ns1)N1CCOCC1,1%,39*,91*,211%,i
COc1ccc(S(=O)(=O)N2CCN(Cc3cc(OC)c(OC)c(OC)c3)CC2)cc1,-6%,-3,-3,-16%,?
N#CCSc1nc2ccc(N3CCCCC3)cc2c(=O)n1Cc1ccccc1,4%,21*,38*,.,?
CCCN(CCC)C(=O)c1ccc2nc(-c3ccc(OC)c(OC)c3)c(-c3ccc(OC)c(OC)c3)nc2c1,11%,-6,-11,17%,7.4µM*
Cc1ccc(S(=O)(=O)c2nc(Cc3ccccc3)oc2N2CCOCC2)cc1,.,.,.,79%,1%
COc1ccc(OCCSc2ncccn2)cc1,-20%,46*,113*,?,194%
